Data as given in PubChem BioAssay AID485358 (National Center for Advancing Translational Sciences (NCATS), 2010).
“And” between values parts separate entries of the source, which are not always exact repeats. Equal entries are not always repeated. Among all 340,000 compounds or so, about 1,800 (0.53%) were called active. Many of the other results were omitted from the sample, so actives are more common in it than they were. Unmarked numbers belong to inactive results.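 Rule for the calls: active = activation over 3 SD above normal in the single-dose calcium agonist read (cut at about 30% in these data); inactive = the rest.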

target: D(2) dopamine receptor (Homo sapiens) (UniProt P14416); assay: HTS Assay for Allosteric Agonists of the Human D2 Dopamine Receptor: Primary Screen for Agonists; conditions: HEK293 T-REx D2 cells, calcium flux agonist mode; at 2 µM; active compounds read high; note: 0% is about no effect
Summary of the method: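 Agonism is scored from calcium flux in a force-coupled, inducible HEK293 cell line expressing D2, read kinetically for 180 s after compound addition against dopamine controls.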

Sequence of D(2) dopamine receptor (Homo sapiens) (P14416 whole entry, looked up): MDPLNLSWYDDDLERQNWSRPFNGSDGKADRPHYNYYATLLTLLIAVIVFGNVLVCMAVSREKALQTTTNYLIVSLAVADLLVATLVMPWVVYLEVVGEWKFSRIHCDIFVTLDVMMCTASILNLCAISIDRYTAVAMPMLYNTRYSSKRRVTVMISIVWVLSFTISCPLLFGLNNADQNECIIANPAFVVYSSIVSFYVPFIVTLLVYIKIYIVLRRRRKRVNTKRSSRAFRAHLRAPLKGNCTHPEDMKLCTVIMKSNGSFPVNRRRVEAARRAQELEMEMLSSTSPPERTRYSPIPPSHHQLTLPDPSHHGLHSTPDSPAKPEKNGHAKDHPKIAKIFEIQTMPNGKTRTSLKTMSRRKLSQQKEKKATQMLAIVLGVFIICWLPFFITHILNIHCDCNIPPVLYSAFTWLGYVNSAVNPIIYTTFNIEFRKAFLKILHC

SMILES	activation
CCn1c(=O)c(=O)n(CC)c2cc(N3CCCCC3)c(NC(=O)c3ccc(Cl)cc3)cc21	-0.0698%
O=C(OCc1nc2ccccc2[nH]1)C1CCCCC1	41.5% (active)
CN1c2ccc(Cl)cc2-c2nc(SCC(=O)Nc3cc(F)ccc3F)ncc2S1(=O)=O	0.0638%
N#C/C(=C/c1ccc(N2CCCCC2)o1)C(=O)NCCc1c[nH]c2ccccc12	38.7% (active)
COC(=O)c1ccc(Cn2c(SCC(=O)N(C)c3ccccc3)nc3ccccc32)cc1	0.816%
Cn1c2ccccc2c2c(C(=O)N3CCN(c4ccc(F)cc4)CC3)cn(C3CCCC3)c(=O)c21	0.715%
O=C(CN1CCN(c2ccccn2)CC1)NCc1cccs1	18.2%
O=C(NC1CC(=O)N(c2ccc(F)cc2)C1)C1CCCCC1 (stereo not given)	1.31%
CCn1c(=O)cc(OCC(=O)NCCCN2CCN(c3cccc(Cl)c3)CC2)c2ccccc21	72.9% (active)
O=C(CN1CCCCCC1)Nc1ccc(S(=O)(=O)N2CCCCC2)cc1	-2.81%
COc1ccc(CCNC(=O)C(=O)NCC(c2ccco2)S(=O)(=O)c2cccs2)cc1OC (stereo not given)	0.136%
CCOc1ccccc1N1CCN(C(=O)COc2ccc3c(C)cc(=O)oc3c2)CC1	-0.577%
COC(=O)c1ccc(NC(=O)c2cnn(-c3ccc(Cl)cc3)c2C2CCN(C(=O)OC(C)(C)C)CC2)cc1	-0.0655%
Cc1cccc(OCC(O)CN2CCN(CCN3C(=O)c4cccc5cccc(c45)C3=O)CC2)c1C (stereo not given)	-0.617%
CCCCC(=O)NNC(=S)NC(=O)C(c1ccccc1)c1ccccc1	52.5% (active)
O=C(CN1CCN(C/C=C/c2ccccc2)CC1)Nc1ccc(F)cc1F	0.754%
Cc1nc2nc(SCC(=O)NC3CCC(C)CC3)nn2c(C)c1Cc1ccccc1Cl (stereo not given)	-0.0264%
O=C(CNS(=O)(=O)c1ccccc1)N1CCN(C(=O)c2ccco2)CC1	0.7%
CCOc1cc(-c2nnc(SCC(=O)NC3CCCC3)nc2-c2ccc(OC)c(OCC)c2)ccc1OC	0.392%
Cc1ccc(NC(=O)O/N=C/c2cccc([N+](=O)[O-])c2)cc1	1.09%
COC(=O)c1ccc(-c2nc3cc(NC(C)=O)ccc3o2)cc1	-2.97%
Cc1ccc(C(=O)Nc2c(C(=O)NC(C)(C)C)oc3ccccc23)cc1	0.0939%
O=C(Nc1cc(-c2nc3ccccc3o2)ccc1Cl)c1cc([N+](=O)[O-])ccc1N1CCOCC1	-0.175%
Cc1nc(SCC(=O)N2CCN(c3ccccc3)CC2)[nH]c(=O)c1C	16%
O=C(/C=C(O)/C=C/c1ccc(O)cc1)/C=C/c1ccc(O)cc1	57.4% (active)
Cc1n[nH]c(C)c1S(=O)(=O)N1CCCC(C(=O)Nc2ccc(Br)cc2)C1 (stereo not given)	0.576% and 0.392%
CCOc1ccccc1N(CC)C(=O)c1cc2ccc3cccnc3c2[nH]1	0.0244%
Clc1ccc(CN2CCCCCC2)cc1Cl	0.701%

SMILES	activation
CC(C)CCN1CCN(C/C=C/c2ccco2)CC1CCO (stereo not given)	-3.43%
CCc1ccc(NC(=O)C(C)OC(=O)/C=C/c2cccc([N+](=O)[O-])c2)cc1 (stereo not given)	-0.67%
CCS(=O)(=O)N1CCC(N2CCN(c3ccccc3)CC2)CC1	68% (active)
O=C(NCc1cccs1)C1CCN(S(=O)(=O)c2ccc(Cl)cc2)CC1	0.13%
O=S(=O)(c1cccs1)N1CCN(CCOc2ccccc2)CC1	21.2%
O=C(CSc1n[nH]c(=O)n1-c1ccccc1)Nc1ccccc1C(F)(F)F	0.222%
COc1cc(OC)cc(C(=O)N[C@H](C(=O)OCC(=O)NC(C)c2ccccc2)C(C)C)c1 (stereo not given in full)	32.6% (active)
Cc1cc(C)cc(NC(=O)CSc2nc3nccnc3c(=O)n2CCc2c[nH]c3ccccc23)c1	0.038%
CCNS(=O)(=O)c1ccc(NC(=O)CSc2nc(-c3ccco3)cc(C(F)(F)F)n2)cc1	-0.45%
COC(c1ccccc1)c1nnc(CCC(=O)N2CCN(CCOc3ccccc3)CC2)o1 (stereo not given)	47% (active)
CC(C)OC(=O)C(C#N)c1nc2ccccc2nc1N1CCN(Cc2ccccc2)CC1 (stereo not given)	0.138%
Cc1cccc(NC(=O)CN(c2ccc(C(C)C)cc2)S(=O)(=O)c2c(C)nn(C)c2C)c1C	0.387%
O=C(NCCCN1CCCCCC1)C1CC(=O)N(C2CCCC2)C1 (stereo not given)	0.131%
Cc1csc2nc(COc3ccc(NC(=O)COc4ccccc4)cc3)cc(=O)n12	-0.592%
COc1ccc(N2CCN(Cc3nnc(-c4ccccc4)o3)CC2)cc1	0%
CC(C)OC(=O)C(C#N)c1nc2ccccc2nc1N1CCN(Cc2ccc3c(c2)OCO3)CC1 (stereo not given)	48.3% (active)
COc1ccc(OC)c(C(=O)c2coc3ccc(O)c(CN4CCOCC4)c23)c1	0.863%
CCn1cc(C(=O)N2CCN(c3cc(Cl)ccc3C)CC2)c(=O)c2cc(S(=O)(=O)N3CCCC3)ccc21	0.428%
CCN(CC)c1ccc(NC(=O)CN2CCN(c3ccccn3)CC2)cc1	26.5%
Cc1ccc(C)c(N2CCN(C(=O)Cn3nc(C)c4sc5ccccc5c4c3=O)CC2)c1	-0.843%
Cc1ccccc1CNC(=O)C(=O)NCC(c1cccs1)S(=O)(=O)c1cccs1 (stereo not given)	0.367%
Cc1ccc(OCC(O)CN2CCN(CC(O)COc3ccc(C)cc3Cl)CC2)c(Cl)c1 (stereo not given)	0.53%
CCOc1cc2[nH]c(=S)n(CCN3CCCCC3C)c(=O)c2cc1OCC (stereo not given)	30.2% (active)
Cc1ccc(C)c(N2CCN(c3ccc4cc(S(=O)(=O)N5CCC(C)CC5)ccc4n3)CC2)c1	0.192%
COc1cccc(OCc2cc(C(=O)N3CCN(C(=O)c4ccco4)CC3)no2)c1	-0.444%
Cc1ccc(Nc2ccc3cc(S(=O)(=O)N4CCCCC4)ccc3n2)cc1F	0.936%
Cc1c(CN2CC[C@@H](N3CCN(c4ccccn4)CC3)[C@H](O)C2)[nH]c2ccc(F)cc12	76.9% (active)
